Data on 68 molecules can be found in ChEMBL document CHEMBL4513216, “Probing the Open Global Health Chemical Diversity Library for Multistage-Active Starting Points for Next-Generation Antimalarials” (ACS Infect Dis, 2020).

The campaign covered roughly 68,000 compounds. About 2,700 (4%) showed an effect of 50% or more. Only a selection was taken, and strong results are over-represented in it overall.

The subject of this assay is Plasmodium berghei. Kind of assay: Screen against P. berghei liver stage (PbLuc), transformed with Luciferase, at 2uM. Conditions: tested at 2 uM. It is filed as functional, HepG2.
Turning to `Cc1cc(C(=O)N2CCC(Nc3cccnc3)CC2)c(C)s1`, the INHIBITION is given as 22.36%.
Turning to `CCn1c(SCC(=O)N2CCOCC2)nc2cc(C)[nH]c2c1=O`, the INHIBITION was 33.58%.
For the molecule `C[C@H]1C[C@@H]2CCN(C(=O)c3ccncc3)C[C@H]2O1`, the INHIBITION worked out at -15.25%.
For the molecule `Cc1cc(-c2cnc(N3CCOCC3)nc2-c2ccc(C)s2)on1`, the INHIBITION is reported as 8.09%.
Take `CC(CCN1CCOCC1)NC(=O)c1cccc(C(F)(F)F)c1F` (stereo not drawn): the INHIBITION is on record as 18.37%.
As to `CN1CCN(Cc2cn3c(n2)CN(C2CCOCC2)CC3)CC1`, the INHIBITION is 20.01%.
`CCc1sc(C(=O)Nc2cnn(CC(N)=O)c2)cc1C`: the INHIBITION is 2.51%.
As to `COCCC(=O)N1CCC2(COCc3cnc(NCC4CC4)nc32)C1` (stereo not drawn), the INHIBITION is given as -20.77%.
In the case of `NC(=O)C(CNC(=O)Cc1ccc(F)cc1)Cc1ccc(F)cc1` (stereo not drawn), the INHIBITION was -39.58%.
With `CN(C)C(=O)N1C[C@H]2CN(Cc3cccc(F)c3)C(=O)[C@H]2C1`, the INHIBITION was determined as 18.8%.
Regarding `COc1c(C)cnc(CNC(=O)CCOCc2ccccc2)c1C`, the INHIBITION was found to be 65.76%.
The figure for `CCC[C@@H]1CN(Cc2cc(OC)c3c(c2)OCO3)C[C@H]1C(=O)O` is 57.75%; for `O=C(c1cc(=O)n(-c2ccccc2)[nH]1)N1CCOCC(O)C1` (stereo not drawn) it is 4.12%; for `Fc1cnc(N2C[C@@H]3C[C@@H](c4nc(C5CC5)cs4)O[C@@H]3C2)nc1` it is 3.53%.
In the case of `COc1ccc(F)c(CN2CCC(c3cc(O)nc(C)n3)C2)c1` (stereo not drawn), the INHIBITION is 25.87%.
The value for `Cc1cnc2c(S(=O)(=O)NCC3CCN(C4CC4)C3)cccc2c1` (stereo not drawn) was 51.21%; that for `Cc1nc(NCCO)cc(C(C)Cn2nc(C)c(C)c2C)n1` (stereo not drawn) was -16.2%; that for `COc1cccc(-c2noc(C3CCN(Cc4ccccc4C)C3)n2)c1` (stereo not drawn) was 3.97%.
With `c1cncc(CN2Cc3nccn3CC(Cn3cccn3)C2)c1` (stereo not drawn), the INHIBITION is listed as -9.53%.
Regarding `COCCN1C[C@@H]2CC[C@H]1CN(Cc1ccc3ccccc3n1)C2`, the INHIBITION is recorded as 50.32%.
For `COCCN1CC[C@]2(CN(Cc3cccnc3)C[C@H]2C)C1=O`, the INHIBITION was found to be 49.07%.
Turning to `COC(C)(C)CNC(=O)C1CCC(=O)N(C2CCCC2)C1` (stereo not drawn), the INHIBITION is 8.03%.
The figure for `O=C(NCCCN1CCN(c2ncccn2)CC1)Nc1ccccn1` is 7.62%.
As for `O=C(NCCc1cccc(F)c1)NCC(O)c1cccc(F)c1` (stereo not drawn), the INHIBITION was -47.97%.
The figure for `Cc1ccsc1CN(C)CCc1scnc1C` is 57.75%; for `CCN(Cc1cccc(F)c1)Cn1nc(C)c2c(C)onc2c1=O` it is 9.17%.
In the case of `COc1ccc2c(c1)nc1n2[C@@H](CNCc2nccs2)COC1`, the INHIBITION is reported as 24.42%.
For the molecule `O=C1CCCc2cc(-c3csc(CCN4CCOC4=O)n3)ccc2N1`, the INHIBITION is given as 33.01%.
As to `CCCc1n[nH]c(C2CN(CCS(=O)(=O)CC)CCO2)n1` (stereo not drawn), the INHIBITION is -5.7%.
In the case of `CC(C)(C)n1ncc2c(=O)[nH]c(N3CCN(CC(F)F)CC3)nc21`, the INHIBITION is listed as 66.74%.
As for `COC(=O)c1cccc(S(=O)(=O)NC(=O)COC2CCCCC2)c1`, the INHIBITION was found to be 19.64%.
As for `c1cn2c(n1)CN(C1CCOCC1)CC(CN1CCCC1)C2` (stereo not drawn), the INHIBITION was 29.95%.
The value for `CCS(=O)(=O)N1CC[C@H]2C(=O)N(Cc3cccnc3)CCO[C@H]2C1` was 58.52%.
On to `CC[C@@H]1N(Cc2nccs2)CCC[C@]12CCC(=O)N2CCOC`, for which the INHIBITION came out at 65.26%.
The figure for `O=S(=O)(Cc1ccccc1CN1CC[C@H](CO)[C@H](O)C1)c1ccccc1` is 48.21%; for `CC(=O)Nc1nc(CN2CCOC(Cn3cncn3)C2)cs1` (stereo not drawn) it is -0.13%.
On to `O=c1cc(N2CCNCC2)cnn1Cc1noc(C2CCCC2)n1`, for which the INHIBITION is 41.84%.
`Cn1cc(CNC2CCCN(Cc3noc(C4CC4)n3)C2)cn1` (stereo not drawn): the INHIBITION came to 2.08%.
Turning to `COCCNC(=O)Cn1c(-c2ccco2)cc2cccnc21`, the INHIBITION stood at 37.87%.
As for `COc1cc2c(cc1-c1nc3c(cnn3C(C)C)[nH]1)OCO2`, the INHIBITION amounted to 60.13%.
`Cc1cccc(N2CCN(CCC(=O)NCc3nnc[nH]3)CC2)c1`: the INHIBITION was determined as 71.67%.
Consider `CN(CC(=O)Nc1ccccc1)C(=O)CN(C)c1ccc(Cl)cn1`, for which the INHIBITION turned out to be -35.22%.
Turning to `Cc1cccc(CN2C[C@@H]3CN(C(=O)c4ccsc4)C[C@@H]3C2=O)n1`, the INHIBITION was -23.78%.
With `C=C/C=c1\c(=C/C)oc2c(NCc3ccccc3)nc(C)nc12`, the INHIBITION is on record as 51.36%.
The value for `CCc1ccc(C2CCCCCN2C(=O)CNC(=O)C2CC2)o1` (stereo not drawn) was -1.21%; that for `COCC1CN(C(=O)Nc2cc(Cl)cc(Cl)c2)CCO1` (stereo not drawn) was 13.12%; that for `COc1c(C2CCCN2Cc2noc(C(C)C)n2)c(C)nn1C` (stereo not drawn) was 59.93%.
The value for `N#Cc1ccc(C(=O)N2CCc3c(COCC4CC4)cncc3C2)cc1` was -20.87%.
On to `CCN1CCC2(CCC1=O)CN(c1ccnc(SC)n1)CCN2C` (stereo not drawn), for which the INHIBITION is -1.27%.
In the case of `Cc1cccnc1CNC(=O)CC1C(=O)NCCN1CC(C)(C)C` (stereo not drawn), the INHIBITION came out at -26.52%.
As to `Cn1ccnc(Sc2ccc(O)cc2)c1=O`, the INHIBITION is -31.15%.
For the molecule `CC(C)CC(C#N)NC(=O)COC1CCCCC1` (stereo not drawn), the INHIBITION is reported as 30.23%.
On to `CN(C)Cc1cnc2n1CCN(C(=O)C1CC=CC1)CC2`, for which the INHIBITION is given as 46.27%.
Consider `COCc1nc(C(=O)N2CCCC(n3cccn3)C2)cs1` (stereo not drawn), for which the INHIBITION was 21.89%.
The value for `O=C(Cn1ccc(C(=O)O)n1)Nc1c(Cl)cccc1Cl` was 25.07%; that for `CCc1nnc2n1CCN(Cc1nc(-c3ccoc3)no1)C2` was 73.05%.
Turning to `O=c1[nH]cnc2c1CCN(S(=O)(=O)c1ccc(Cl)cc1)C2`, the INHIBITION is 5.1%.
Take `COC(=O)CNC(=O)c1c(-n2cnnn2)sc2c1CCCC2`: the INHIBITION is reported as 17.26%.
As to `Cc1cc(N2CCC(O)(CN(C)C(=O)CCN)C2)c2cnccc2n1` (stereo not drawn), the INHIBITION is -17.65%.
For the molecule `CC(C)c1noc(CCC(=O)N2CCN(C)CC2c2ccccc2)n1` (stereo not drawn), the INHIBITION came to 57.59%.
As to `Cc1c(NC(=O)NC2CCOCC2)cccc1C(=O)N1CCCC1`, the INHIBITION was found to be 48.39%.
Take `Cc1nccn1CCN(C)C(=O)C1CCN(C(=O)C2CCC2)CC1`: the INHIBITION was found to be 20.45%.
For `Cc1ccc(CN(Cc2ccccn2)C(=O)[C@H]2CC[C@@H](N)C2)s1`, the INHIBITION was 26.74%.
On to `N[C@H]1CN(C(=O)c2ccc(Cl)cc2F)C[C@@H]1C1CC1`, for which the INHIBITION is 19.54%.
As to `CN(C)c1ccc(CNC(=O)NCCc2cccs2)cn1`, the INHIBITION is reported as 9.17%.
`CCn1cnnc1C1CCN(C(=O)c2ccccc2F)CC1`: the INHIBITION is reported as -19.35%.
For `OCCN1CCN(Cc2coc(-c3ccccc3Cl)n2)CC1`, the INHIBITION is reported as 58.53%.
On to `Cc1ccc(CC(=O)N2CCCC(n3nc(C)cc3C)C2)cn1` (stereo not drawn), for which the INHIBITION is listed as 5.59%.
